Source: PubChem BioAssay
This is one part of a sample in which hits are shown more often than they occur.
Vaccinia inh: blocks a specific stage of Vaccinia orthopoxvirus infection, primary screen, cell-based, single point. Vaccinia-infected cells, mCherry/Venus stage reporter fluorescence; hits give low values. activity change (mCherry), % (no concentration beside the values). hit rate 0.01% among 89,000; in the data active = activity change below about -37%, passing the limit was not always enough; tested in A549 cells
An asterisk follows results filed as active.

How did COc1ccc(C(=O)N2C[C@H]3[C@@H](c4ccccc42)[C@@H](CO)N3C(=O)c2cccc(F)c2)cc1 do in these assays?
Vaccinia inh: 2.7

What do the screens show for `O=C(C[C@H]1CC[C@H](NC(=O)C2CCC2)[C@@H](CO)O1)NC1CCC1`?
Vaccinia inh: -6.9

How did COc1ccc(C(=O)Nc2ccc3c(c2)OC[C@H](C)N(C(C)=O)C[C@H](C)[C@H](OC)CN(C)C3=O)cc1 do in these assays?
Vaccinia inh: 4.1

What do the screens show for `CN1C(=O)c2cc(NS(=O)(=O)c3ccccc3Cl)ccc2OC[C@@H]2O[C@@H](CC(=O)O)CC[C@@H]21`?
Vaccinia inh: -6.1

How did CC(C)NC(=O)N(C)C[C@@H]1Oc2ccc(NC(=O)Cc3cn(C)c4ccccc34)cc2C(=O)N([C@H](C)CO)C[C@H]1C do in these assays?
Vaccinia inh: 9.6

How did O=C(C[C@@H]1CC[C@@H](NC(=O)C2CC2)[C@@H](CO)O1)Nc1nccs1 do in these assays?
Vaccinia inh: -0.8

What do the screens show for `C[C@@H]1CN([C@H](C)CO)C(=O)c2cc(NC(=O)CCN3CCOCC3)ccc2O[C@@H]1CN(C)Cc1ccc(-c2ccccc2)cc1`?
Vaccinia inh: -22.9

Results for COc1ccccc1-c1cnc2c(c1)C(=O)N([C@H](C)CO)C[C@@H](C)[C@H](CN(C)CC1CCOCC1)O2 ?
Vaccinia inh: 5.8

What do the screens show for `Cc1ccc(S(=O)(=O)N(C)C[C@H]2OCCCC[C@H](C)Oc3ccc(NC(=O)Nc4ccccc4)cc3C(=O)N([C@@H](C)CO)C[C@@H]2C)cc1`?
Vaccinia inh: -16.6

How did CO[C@@H](CN(C)C(=O)c1cnccn1)[C@H](C)CN([C@H](C)CO)S(=O)(=O)c1ccccc1 do in these assays?
Vaccinia inh: 17.1

Results for C[C@@H]1CN([C@@H](C)CO)C(=O)c2cc(C#Cc3cccnc3)cnc2O[C@H]1CN(C)C ?
Vaccinia inh: 13.2

What do the screens show for `COc1ccc(CN(C)C[C@@H]2Oc3c(NS(=O)(=O)c4cccs4)cccc3C(=O)N([C@@H](C)CO)C[C@@H]2C)cc1`?
Vaccinia inh: 16.0

Results for C[C@H]1CN([C@@H](C)CO)C(=O)c2cc(C#CCN(C)C)cnc2O[C@H]1CN(C)Cc1cccc(C(=O)O)c1 ?
Vaccinia inh: 18.6

What do the screens show for `CCCN(C)C[C@H]1OCCCC[C@H](C)Oc2ccc(NC(=O)Cc3ccccc3)cc2C(=O)N([C@@H](C)CO)C[C@H]1C`?
Vaccinia inh: -11.2

Results for CC(C)NC(=O)N(C)C[C@@H]1Oc2ccc(NS(=O)(=O)c3cn(C)cn3)cc2C(=O)N([C@H](C)CO)C[C@@H]1C ?
Vaccinia inh: 7.6

What do the screens show for `C[C@@H]1CN([C@H](C)CO)C(=O)Cc2cc(NS(=O)(=O)c3ccc(F)cc3)ccc2O[C@@H]1CN(C)S(=O)(=O)c1cccs1`?
Vaccinia inh: 2.6

What do the screens show for `CCCNC(=O)N1CC2(CN(CC3CCOCC3)C2)c2c(n(C)c3cc(OC)ccc23)[C@H]1CO`?
Vaccinia inh: 28.1

What do the screens show for `OC(CSc1nc(-c2ccccc2)c(-c2ccccc2)o1)CC(O)c1ccccc1` (stereo not given)?
Vaccinia inh: -23.8

Results for COc1ccccc1-c1cccc(-c2nc(C(=O)N3CCN(C)CC3)cc3c2[C@@H](CCO)N([S@](=O)C(C)(C)C)C3)c1 ?
Vaccinia inh: -1.0

How did COc1ccccc1C#Cc1cnc2c(c1)C(=O)N([C@H](C)CO)C[C@@H](C)[C@H](CN(C)C(=O)CC1CC1)O2 do in these assays?
Vaccinia inh: -5.7

What do the screens show for `O=C(Nc1ccc(C(F)(F)F)cc1)Nc1ccc2c(c1)[C@H]1C[C@H](CC(=O)N3CCc4ccccc4C3)O[C@@H](CO)[C@H]1O2`?
Vaccinia inh: -14.8

What do the screens show for `COCC(=O)N(C)C[C@@H]1Oc2ncc(-c3cccc(OC)c3)cc2C(=O)N([C@@H](C)CO)C[C@@H]1C`?
Vaccinia inh: 11.1

Results for CN1C(=O)c2cc(NS(C)(=O)=O)ccc2OC[C@@H]2O[C@@H](CC(=O)NCc3ccccc3)CC[C@@H]21 ?
Vaccinia inh: 13.5

How did Cc1noc(C)c1S(=O)(=O)N(C)C[C@@H]1OCCCC[C@@H](C)Oc2ccc(NC(=O)Cc3ccccc3)cc2C(=O)N([C@@H](C)CO)C[C@@H]1C do in these assays?
Vaccinia inh: 8.3

Results for COCc1cn(CC[C@H]2CC[C@H](NC(=O)Nc3ccc(C(F)(F)F)cc3)[C@@H](CO)O2)nn1 ?
Vaccinia inh: 7.9

Results for COCCNC(=O)c1cc2c(c(-c3cccc(-c4cccc(F)c4)c3)n1)[C@@H](CCO)N([S@](=O)C(C)(C)C)C2 ?
Vaccinia inh: -17.0

How did C[C@H]1CCCCO[C@H](CN(C)Cc2ccncc2)[C@@H](C)CN([C@@H](C)CO)C(=O)c2cc(NC(=O)CCCN(C)C)ccc2O1 do in these assays?
Vaccinia inh: -0.4

How did CN(C)C(=O)C[C@H]1CC[C@H]2[C@H](COc3ccc(NC(=O)C4CCCC4)cc3C(=O)N2C)O1 do in these assays?
Vaccinia inh: 3.3

Results for Cc1noc(C)c1NC(=O)Nc1ccc2c(c1)C(=O)N([C@H](C)CO)C[C@@H](C)[C@H](CN(C)C(=O)Nc1c(C)noc1C)OCCCC[C@@H](C)O2 ?
Vaccinia inh: 14.2

Results for O=C(C[C@@H]1CC[C@@H]2[C@H](COC[C@@H](O)CN2Cc2cccc(C(F)(F)F)c2)O1)NCc1ccc(F)cc1 ?
Vaccinia inh: -18.0

How did CO[C@@H]1CN(C)C(=O)c2ccc(NS(=O)(=O)c3ccc(-c4ccccc4)cc3)cc2OC[C@@H](C)NC[C@@H]1C do in these assays?
Vaccinia inh: 14.0

What do the screens show for `O=C(O)[C@H]1[C@H](CO)[C@H]2Cn3c(ccc(C4=CCCCC4)c3=O)[C@H]2N1C(=O)Cc1cccnc1`?
Vaccinia inh: 13.3

How did C[C@@H](O)C#Cc1ccc2c(c1)O[C@@H](CN(C)Cc1ccc(-c3ccccc3)cc1)[C@@H](C)CN([C@@H](C)CO)S2(=O)=O do in these assays?
Vaccinia inh: -91.8*

What do the screens show for `C[C@@H]1CN([C@@H](C)CO)C(=O)c2cc(NC(=O)Nc3ccc(F)cc3)ccc2O[C@@H]1CN(C)S(=O)(=O)c1ccccc1`?
Vaccinia inh: -21.5

What do the screens show for `CCCNC(=O)C[C@H]1CC[C@H]2[C@H](COc3ccc(NC(=O)NC(C)C)cc3C(=O)N2C)O1`?
Vaccinia inh: 8.6

How did COCCNC(=O)C[C@@H]1CC[C@@H]2[C@@H](COc3ccc(NC(=O)C4CCOCC4)cc3C(=O)N2C)O1 do in these assays?
Vaccinia inh: 1.3

Results for COCC(=O)N1[C@@H](CO)[C@@H](c2ccccc2)C12CN(C(=O)NC1CCCCC1)C2 ?
Vaccinia inh: 2.0

What do the screens show for `CCC(=O)Nc1ccc2c(c1)C(=O)N(C)[C@H]1CC[C@@H](CC(=O)Nc3cccc(OC)c3)O[C@@H]1CO2`?
Vaccinia inh: 1.8

What do the screens show for `O=C(C[C@@H]1C[C@@H]2c3cc(NC(=O)c4cccnc4)ccc3O[C@@H]2[C@H](CO)O1)NCC(F)(F)F`?
Vaccinia inh: -8.0

How did CN(C)C(=O)[C@@H]1[C@@H](CO)[C@@H]2Cn3c(ccc(C4=CCCCC4)c3=O)[C@H]1N2Cc1ccncc1 do in these assays?
Vaccinia inh: 12.7

What do the screens show for `COc1ccc(CN(C)C[C@H]2Oc3ccc(NC(=O)C4CCCCC4)cc3CC(=O)N([C@@H](C)CO)C[C@@H]2C)cc1`?
Vaccinia inh: -7.1

What do the screens show for `CO[C@@H]1CN(C)C(=O)c2ccc(NS(=O)(=O)c3ccc(C)cc3)cc2OC[C@H](C)NC[C@@H]1C`?
Vaccinia inh: 5.2
